Reference: PubChem BioAssay (NCI)
This is part of a sample that, as a whole, favours compounds with a hit. Of some 83,000 tested, about 20% had one in any assay.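 Each cell line was grown in a 96-well plate and treated with one concentration of compound for 48 hours. Values below 10 were considered active.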 A number with no mark means an inactive call. Calls of active or inactive are those of the source.

tested on: MDA-MB-231 breast; test: NCI-60 one-dose screen, 48 h (100 = growth as untreated, 0 = no growth, -100 = all killed); conditions: 10 µM unless noted

Compound	growth
O=C(Nc1ccc(Cl)c(C(F)(F)F)c1)Nc1ccc2oc(=O)ccc2c1	69.3%
COc1ccc2[nH]cc(/C=N/Nc3ccnc4cc(Cl)ccc34)c2c1	-93.9% (active)
O=C1Nc2ccccc2/C1=C/c1ccc(OCC(=O)c2ccccc2)cc1	96.2%
NS(=O)(=O)c1nnc(/N=C/c2c(O)[nH]c3ccccc23)s1	92.3%
COc1cc(/C=C2/C(=O)Nc3ccc(Cl)cc32)ccc1OCc1ccc(Cl)cc1	86.9%

tested on: RXF 393 renal; test: as above; conditions: 10 µM unless noted

Compound	growth
CC1=C(C)C(=O)C(Nc2ccc(C)cc2)=C(Br)C1=O	97.7%
Cc1ccc(N2CCN(C3=C(Cl)C(=O)c4ncccc4C3=O)CC2)cc1	12.5%
COc1ccc2[nH]cc(-c3nc(N)nnc3-c3cn(C)c4ccc(Br)cc34)c2c1	5.35% (active)
O=C(/C=C/c1ccccc1Cl)Nc1ncc(Cc2cc(Cl)ccc2Cl)s1	17.2%
CN(C)S(=O)(=O)c1ccc(-c2nc(C(Cl)Cl)nc3cc(-c4ccc(F)cc4)nn23)cc1	-19.2% (active)
Fc1ccc(-c2cn3c(-c4c[nH]c5ccc(Br)cc45)csc3n2)cc1	79.6%
C#Cc1nc(/C=C/CCCCCCC(=O)NO)cs1	-6.54% (active)
C#C[C@]1(O)CC[C@H]2[C@@H]3CC=C4c5sc(Nc6ncccc6C)nc5CC[C@]4(C)[C@H]3CC[C@@]21C	-75.3% (active)
CC(C)=CCC[C@](C)(O)[C@H]1CC[C@]2(C)[C@@H]1CC[C@@H]1[C@@]3(C)CC[C@H](N)C(C)(C)[C@@H]3CC[C@]12C	53.2%
Cc1cc2nc3c4cc(C#N)ccc4n(CCN(C)C)c3nc2cc1C	-62.1% (active)
N#Cc1c(-c2cccs2)cc(-c2cnccn2)nc1SCC(=O)N/N=C/c1ccncc1	105%
CCOC(=O)c1cccc(NC2=C(Cl)C(=O)C(C)=C(C)C2=O)c1	102%
c1ccc(-c2cn3c(-c4c[nH]c5ccccc45)csc3n2)cc1	83.2%
Cc1cc(Br)ccc1-n1cc(C#N)c(N)c1C(=O)c1ccc(Br)cc1	108%
Cn1cc(-c2cc3ncnc(Nc4ccc(NC(=O)Nc5cc(C(C)(C)C)on5)cc4)c3s2)cn1	-5.22% (active)
Nc1cc(C(=O)N/N=C\c2ccc(OC(F)F)c(OC3CCCC3)c2)nn1CC(O)c1ccccc1 (stereo not given)	96.3%
COc1ccc(C2CC(c3cccc(OCCCCOc4cccc(C5=NOC(c6ccc(OC)cc6)C5)c4)c3)=NO2)cc1 (stereo not given)	114%
O=C(COc1ccc(/C=C2\C(=O)Nc3ccc(Cl)cc32)cc1)Nc1ccc(Cl)cc1	75.4%
Cn1cc(-c2nnc(N)nc2-c2c[nH]c3ccc(F)cc23)c2cc(Br)ccc21	-12.7% (active)
C[C@H](Nc1ncnc2ccc(-c3cnc(Cl)c(NS(C)(=O)=O)c3)cc12)c1ccccc1	-54.5% (active)

Compound	growth
O=C(CSc1nc2ccccc2c(=O)n1CCc1ccccc1)Nc1ccc(S(=O)(=O)Nc2ccc(Cl)nn2)cc1	86.5%
NS(=O)(=O)c1ccc(Nc2nc(N/N=C/C=C/c3ccccc3)nc(Nc3ccccc3)n2)cc1	-8.45% (active)
O=C1[C@H]2Cc3c([nH]c4ccccc34)[C@H](c3ccc(Br)cc3)N2C(=O)CN1C1CCN(CC2CCCCC2)CC1	62.6%
CCc1cc2c(cc1Cl)nc1c(=O)[nH]c(=O)nc-1n2CCOCC(C)(C)C	75.5%
COc1ccc(-c2nc(C#N)c(N3CCC(S(=O)(=O)N4CCOCC4)CC3)o2)cc1	108%
COC(=O)c1ccc(NC2=C(Cl)C(=O)c3nc(C)ccc3C2=O)cc1	89.7%
Cc1ccccc1N1CCN(C2=C(Cl)C(=O)c3ncccc3C2=O)CC1	-10.9% (active)
CC[C@]12C=CCN3CC[C@@]4(c5ccc(OC)cc5N(C)[C@H]4[C@@](O)(C(=O)OC)[C@@H]1OC(=O)CCN1CCc4ccccc4C1)[C@@H]32	-95.9% (active)
Cc1nc(N)sc1-c1csc(Nc2ccc(C(F)(F)F)cc2)n1	18.3%
Cn1cc(-c2nnc(N)nc2-c2c[nH]c3ccc(Br)cc23)c2cc(Br)ccc21	93.1%
C#C[C@]1(O)CC[C@H]2[C@@H]3CC=C4c5sc(N(C)c6ccccc6)nc5CC[C@]4(C)[C@H]3CC[C@@]21C	75.8%
NS(=O)(=O)c1ccc(Nc2nc(Nc3ccccc3)nc(N3N=C(c4ccc(Cl)cc4)CC3c3ccc(Cl)cc3)n2)cc1 (stereo not given)	-3.26% (active)
O=C(CCCCCCN1CC(=O)N2[C@@H](c3ccc(Cl)s3)c3[nH]c4ccccc4c3C[C@H]2C1=O)NO	37.7%
CCCCc1nc2c(N)nc3ccccc3c2n1Cc1cccc(CN)c1	47.6%
N#C/C(=C\c1ccc(-c2ccc(Cl)c(Cl)c2)o1)C(=O)Nc1ncc(Cc2ccc(Cl)cc2)s1	66%
O=C(Nc1ccc(Cl)c(C(F)(F)F)c1)Nc1ccc2oc(=O)ccc2c1	89.2%
COc1ccc2[nH]cc(/C=N/Nc3ccnc4cc(Cl)ccc34)c2c1	-100% (active)
O=C1Nc2ccccc2/C1=C/c1ccc(OCC(=O)c2ccccc2)cc1	101%
NS(=O)(=O)c1nnc(/N=C/c2c(O)[nH]c3ccccc23)s1	118%
COc1cc(/C=C2/C(=O)Nc3ccc(Cl)cc32)ccc1OCc1ccc(Cl)cc1	93.4%
